# In PubChem BioAssay (NCATS):
# Records with an inconclusive call do not appear. Where a call stands in place of a potency, no number is given. For some of these results: Results with a measured potency or affinity are listed apart. Calls of active or inactive are those of the source. Where a SMILES comes first, the peptide text is derived from it. Bridges are numbered along the chain shown (N, C = ends). [ ]: non-standard residue; d: D form. The star is where a group is joined. Dab(CH2SO3H) = N[C@@H](CCNCS(=O)(=O)O)C(=O)O; X1 = CC[C@@H](C)CCCCC(=O)*; Dab = NCC[C@H](N)C(=O)O
# What was measured:
# [1] = Ebola virus entry assay, reporter ratio channel; AC50: Channel type: primary unless noted; outcome: Channel type: primary unless noted
# [2] = Ebola virus entry assay, blue channel (ratio component)
# [3] = Ebola virus entry assay, blue channel fluorescence
# [4] = Ebola virus entry cell assay, ratio channel
# [5] = Immunotoxin (SS1P) sensitization/mitigation study. Vehicle arm (DMEM) (AID 1159513); conditions: cell viability with vehicle (DMEM); series mostly up to 46.1 µM; further: potency means the concentration at half of the fitted maximal effect
# [6] = High-throughput drug toxicity screening in the BPDCN cell line Cal-1 (AID 1224825); conditions: Cal-1 BPDCN cell viability, qHTS; at 45.8 µM (top of the series) unless noted;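 further: cells exposed to compounds for 48 h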
# Method in brief: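 Viability of the BPDCN line Cal-1 is measured as ATP-based luminescence (CellTiter-Glo) following 48 h incubation with compounds. Percent activity uses DMSO-treated wells as 100% and 9.2 uM bortezomib as 0%.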
# [7] = qHTS assay for measurement of the activity of small molecule inhibitors on Zika virus induced Caspase-3 activity in human iPSC derived neural progenitor cells (hNPCs) (AID 1224857; active means well fitted inhibition curve with a large enough effect; further: nearly all actives have a fitted effect of over 65% in size); conditions: hNPCs ZIKV-induced caspase-3/7, Caspase-Glo luminescence, 6 h; series mostly up to 45.7 µM
# Method in brief: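 Human iPSC-derived neural progenitor cells pretreated 1 hr with compounds, then infected with Zika virus (2 FFU/cell) for 6 hours at 37 C. Caspase-3/7 measured by Caspase-Glo luminescence; % inhibition calculated from induction scaled to uninfected (0%) and infected (100%) wells.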
# [8] = Ebola virus entry reporter assay, green channel fluorescence
compound,measurement,setting,value
CN(c1nccc(=O)[nH]1)C1CCN(c2nc3ccccc3n2Cc2ccc(F)cc2)CC1,outcome,[1],inactive
same,outcome,[2],inactive
CCN(CC)CCOC(=O)c1ccc(N)cc1,outcome,[1],inactive
same,outcome,[2],inactive
COc1ccc(C(=O)c2ccccc2)c(O)c1,outcome,[1],inactive
same,outcome,[2],inactive
CC(=O)N=c1sc(S(N)(=O)=O)nn1C,outcome,[3],inactive
same,outcome,[4],inactive
CCCCC(CC)CN1CN(CC(CC)CCCC)CC(C)(N)C1 (stereo not given),outcome,[1],inactive
same,outcome,[2],inactive
O=C(N/N=C/c1ccccc1O)c1ccncc1,outcome,[1],inactive
same,outcome,[2],inactive
N#Cc1ccc(C(c2ccc(C#N)cc2)n2cncn2)cc1,outcome,[3],inactive
same,outcome,[4],inactive
same,Potency,[5],inactive
CCCCN(CCCC)CCCOC(=O)c1ccc(N)cc1,AC50,[1],8.91 µM (active)
same,outcome,[2],inactive
C[C@]12CC[C@@H]3c4ccc(OC(=O)N(CCCl)CCCl)cc4CC[C@H]3[C@@H]1CC[C@@H]2OP(=O)(O)O,outcome,[3],inactive
same,outcome,[4],inactive
same,viability (% of control),[6],82.9%
same,outcome,[7],inactive
CC(C)(C)CC(C)(C)c1ccc(OCCOCC[N+](C)(C)Cc2ccccc2)cc1,AC50,[1],2.51 µM (active)
COC(=O)N/N=C/c1c[n+]([O-])c2ccccc2[n+]1[O-],outcome,[1],inactive
same,outcome,[2],inactive
CC(C)C[C@H]1C(=O)N2CCC[C@H]2[C@]2(O)O[C@](NC(=O)[C@@H]3C=C4c5cccc6[nH]c(Br)c(c56)C[C@H]4N(C)C3)(C(C)C)C(=O)N12,outcome,[8],inactive
same,outcome,[4],inactive
CN(C)CCOc1ccc(/C(=C(/CCCl)c2ccccc2)c2ccccc2)cc1,outcome,[1],inactive [Channel type: confirmation]
same,outcome,[2],inactive
same,AC50,[4],3.55 µM (active)
CCOC(=O)C1=C(COCCN)NC(C)=C(C(=O)OC)C1c1ccccc1Cl (stereo not given),outcome,[4],inactive
COc1cccc2c1C(=O)c1c(O)c3c(c(O)c1C2=O)C[C@@](O)(C(C)=O)C[C@H]3O[C@H]1C[C@H](N)[C@H](O)[C@H](C)O1,outcome,[1],inactive [Channel type: confirmation]
same,outcome,[2],inactive
same,AC50,[4],5.62 µM (active)
CCN(CC)C(=O)[C@@H]1C=C2c3cccc4[nH]cc(c34)C[C@H]2N(C)C1,outcome,[1],inactive
same,outcome,[7],inactive
CN1CCN(CCC=C2c3ccccc3Sc3ccc(S(=O)(=O)N(C)C)cc32)CC1,outcome,[1],inactive [Channel type: confirmation]
same,AC50,[4],4.47 µM (active)
C[C@](O)(CS(=O)(=O)c1ccc(F)cc1)C(=O)Nc1ccc(C#N)c(C(F)(F)F)c1,outcome,[4],inactive
same,viability (% of control),[6],5.28%
same,outcome,[7],inactive
O=c1c(C2CC(c3ccc(-c4ccc(Br)cc4)cc3)Cc3ccccc32)c(O)sc2ccccc12 (stereo not given),outcome,[1],inactive
same,outcome,[2],inactive
same,outcome,[7],inactive
O=C(O[C@H]1CN2CCC1CC2)N1CCc2ccccc2[C@@H]1c1ccccc1,AC50,[4],7.94 µM (active)
O=C(OC1C[C@@H]2CC3C[C@H](C1)N2CC3=O)c1c[nH]c2ccccc12 (stereo not given in full),outcome,[8],inactive
same,outcome,[4],inactive
CCN(CC)CC#CCOC(=O)C(O)(c1ccccc1)C1CCCCC1 (stereo not given),outcome,[4],inactive
CN1[C@@H]2CC[C@H]1CC(OC(c1ccccc1)c1ccccc1)C2 (stereo not given in full),outcome,[1],inactive [Channel type: confirmation]
same,outcome,[2],inactive
same,AC50,[4],3.55 µM (active)
CC(C)[C@H]1C(=O)N2CCC[C@H]2[C@]2(O)O[C@](NC(=O)[C@@H]3C[C@@H]4c5cccc6[nH]cc(c56)C[C@H]4N(C)C3)(C(C)C)C(=O)N12,outcome,[8],inactive
same,outcome,[4],inactive
CNCCCC12CCC(c3ccccc31)c1ccccc12,outcome,[1],inactive [Channel type: confirmation]
same,outcome,[2],inactive
same,AC50,[4],3.16 µM (active)
CC(=O)O[C@H]1C(=O)[C@@]2(C)[C@H]([C@H](OC(=O)c3ccccc3)[C@]3(O)C[C@H](OC(=O)[C@H](O)[C@@H](NC(=O)c4ccccc4)c4ccccc4)C(C)=C1C3(C)C)[C@]1(OC(C)=O)CO[C@@H]1C[C@@H]2O,outcome,[8],inactive
same,outcome,[4],inactive
CN1CCN2c3ncccc3Cc3ccccc3C2C1 (stereo not given),outcome,[4],inactive
CC[C@H]1OC(=O)[C@H](C)[C@@H](O[C@H]2C[C@@](C)(OC)[C@@H](O)[C@H](C)O2)C(C)[C@@H](O[C@@H]2O[C@H](C)C[C@H](N(C)C)[C@@H]2O)[C@](C)(OC)C[C@@H](C)C(=O)[C@H](C)[C@@H](O)[C@]1(C)O (stereo not given in full),outcome,[1],inactive [Channel type: confirmation]
same,outcome,[2],inactive
same,AC50,[4],7.94 µM (active)
CO[C@H]1C=CO[C@@]2(C)Oc3c(C)c(O)c4c(O)c(c(/C=N/N5CCN(C6CCCC6)CC5)c(O)c4c3C2=O)NC(=O)/C(C)=C\C=C[C@H](C)[C@H](O)[C@@H](C)[C@@H](O)[C@@H](C)[C@H](OC(C)=O)[C@@H]1C,outcome,[8],inactive
same,outcome,[4],inactive
CC(C)NCC(O)c1ccc(NS(C)(=O)=O)cc1 (stereo not given),outcome,[4],inactive
CO[C@H]1C[C@@H]2CC[C@@H](C)[C@@](O)(O2)C(=O)C(=O)N2CCCC[C@@H]2C(=O)O[C@H]([C@@H](C)C[C@@H]2CC[C@H](O)[C@H](OC)C2)CC(=O)[C@H](C)C=C(C)[C@@H](O)[C@@H](OC)C(=O)[C@H](C)C[C@H](C)C=CC=CC=C1C,outcome,[1],inactive [Channel type: confirmation]
same,outcome,[2],inactive
same,outcome,[4],inactive
CO[C@H]1C[C@@H]2CC[C@@H](C)[C@@](O)(O2)C(=O)C(=O)N2CCCC[C@@H]2C(=O)O[C@H]([C@H](C)C[C@@H]2CC[C@H](OCCO)[C@H](OC)C2)CC(=O)[C@H](C)C=C(C)[C@@H](O)[C@@H](OC)C(=O)[C@H](C)C[C@H](C)C=CC=CC=C1C,outcome,[1],inactive [Channel type: confirmation]
same,outcome,[2],inactive
same,AC50,[4],14.1 µM (active)
same,Potency,[5],23.5 µM (active)
CC(C)(C)NC[C@H](O)COc1ccccc1C1CCCC1,outcome,[8],inactive
same,AC50,[4],3.55 µM (active)
COc1cc([C@@H]2c3cc4c(cc3C(O[C@@H]3O[C@@H]5CO[C@@H](C)O[C@H]5[C@H](O)[C@H]3O)C3COC(=O)[C@@H]32)OCO4)cc(OC)c1OP(=O)(O)O (stereo not given in full),AC50,[4],7.08 µM (active)
C[C@H]1[C@@H]2Cc3ccc(O)cc3[C@@]1(C)CCN2C,outcome,[1],inactive
same,outcome,[7],inactive
CN1CCN(C(c2ccccc2)c2ccc(Cl)cc2)CC1 (stereo not given),AC50,[4],10 µM (active)
C[C@]12CC[C@H]3[C@@H](CC[C@@]45O[C@H]4C(O)=C(C#N)C[C@]35C)[C@H]1CC[C@H]2O,outcome,[1],inactive
same,outcome,[2],inactive
same,viability (% of control),[6],51.6%
same,outcome,[7],inactive
CCOC(=O)CCC(=O)O[C@H]1[C@H](O[C@@H]2[C@@H](C)[C@H](O[C@H]3C[C@@](C)(OC)[C@@H](O)[C@H](C)O3)[C@@H](C)C(=O)O[C@H](CC)[C@@](C)(O)[C@H](O)[C@@H](C)C(=O)[C@H](C)C[C@@]2(C)O)O[C@H](C)C[C@@H]1N(C)C,outcome,[8],inactive
same,outcome,[4],inactive
C=CC[C@@H]1C=C(C)C[C@H](C)C[C@H](OC)[C@H]2O[C@@](O)(C(=O)C(=O)N3CCCC[C@H]3C(=O)O[C@H](C(C)=C[C@@H]3CC[C@H](O)[C@H](OC)C3)[C@@H](C)[C@@H](O)CC1=O)[C@@H](C)C[C@@H]2OC,outcome,[4],inactive
COc1cc(NS(C)(=O)=O)ccc1Nc1c2ccccc2nc2ccccc12,outcome,[8],inactive
same,outcome,[4],inactive
C[C@@H]1O[C@@H](O[C@H]2CC[C@@]3(C)[C@H](CC[C@@H]4[C@H]3C[C@@H](O)[C@]3(C)[C@@H](C5=CC(=O)OC5)CC[C@]43O)C2)C[C@H](O)[C@@H]1O[C@H]1C[C@H](O)[C@H](O[C@H]2C[C@H](O)[C@@H](O)[C@@H](C)O2)[C@H](C)O1 (stereo in doubt),outcome,[1],inactive [Channel type: confirmation]
same,outcome,[2],inactive
same,AC50,[4],0.794 µM (active)
CNCCC=C1c2ccccc2CCc2ccccc21,AC50,[4],7.94 µM (active)
O=C(O)C[C@H](O)C[C@H](O)/C=C/c1c(C2CC2)nc2ccccc2c1-c1ccc(F)cc1,outcome,[4],inactive
N#Cc1ccc2c(c1)N(CCCN1CCC(O)CC1)c1ccccc1S2,AC50,[4],22.4 µM (active)
CN=C1CN(O)C(c2ccccc2)=c2cc(Cl)ccc2=N1,outcome,[8],inactive
same,AC50,[4],12.6 µM (active)
CC[C@@H](C)CCCCC(=O)N[C@@H](CCNCS(=O)(=O)O)C(=O)N[C@H](C(=O)N[C@@H](CCNCS(=O)(=O)O)C(=O)N[C@H]1CCNC(=O)[C@H]([C@@H](C)O)NC(=O)[C@H](CCNCS(=O)(=O)O)NC(=O)[C@H](CCNCS(=O)(=O)O)NC(=O)[C@H](CC(C)C)NC(=O)[C@@H](CC(C)C)NC(=O)[C@H](CCNCS(=O)(=O)O)NC1=O)[C@@H](C)O (X1-[Dab(CH2SO3H)]T[Dab(CH2SO3H)][Dab][Dab(CH2SO3H)][dL]L[Dab(CH2SO3H)][Dab(CH2SO3H)]T; lactam 4-C),outcome,[4],inactive
COc1ccc2c(c1)C13CCCC[C@@H]1C(C2)N(C)CC3 (stereo not given in full),outcome,[4],inactive
CN1C[C@H](C(=O)N[C@]2(C)O[C@@]3(O)[C@@H]4CCCN4C(=O)[C@H](Cc4ccccc4)N3C2=O)C=C2c3cccc4[nH]cc(c34)C[C@H]21,outcome,[4],inactive
C[C@]12C=CC(=O)N[C@@H]1CC[C@@H]1[C@@H]2CC[C@]2(C)[C@@H](C(=O)Nc3cc(C(F)(F)F)ccc3C(F)(F)F)CC[C@@H]12,outcome,[4],inactive
CO[C@@H]1[C@@H](O[C@@H]2O[C@H](C)[C@@H](O[C@H]3C[C@@](C)(O)[C@@H](O)[C@H](C)O3)[C@H](N(C)C)[C@H]2O)[C@@H](CC=O)C[C@@H](C)[C@@H](O[C@@H]2CC[C@H](N(C)C)[C@@H](C)O2)/C=C/C=C/C[C@@H](C)OC(=O)C[C@H]1O,AC50,[4],11.2 µM (active)
COc1cc([C@@H]2c3cc4c(cc3[C@@H](O[C@@H]3O[C@@H]5CO[C@@H](c6cccs6)O[C@@H]5[C@H](O)[C@@H]3O)[C@H]3COC(=O)[C@H]23)OCO4)cc(OC)c1O,outcome,[4],inactive
